# A selection: hits, their analogues and other compounds. The true share with any hit is near 19%.
# TGFb inhibitor: qHTS for Inhibitors of TGF-b | HepG2 CAGA-GFP TGF-b/SMAD3 reporter, GFP fluorescence, 18 h; TGF-beta stimulated, 500 pg/mL final | Potency, µM (doses to about 46.1 µM), for the others: top-dose activity, negative = inhibition, usual class: inhibitors | 410,000 compounds, 1.2% hits; also: potency is read from the fitted curve at half-maximal effect; % is scaled to controls: 0 for no effect and ±100 for the full control effect; nearly all actives have a fitted effect of over 65% in size
#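 First, reporter cells (HEPG2 CAGA-GFP) rested 2 h at 37 degrees C. Next, compounds were pinned in and TGF-beta added to 500 pg/mL final. After 18 h, GFP was imaged per cell and summed per well.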
# ASM inhibitor: Inhibitors of Secretory Acid Sphingomyelinase (S-ASM): qHTS | Sphingomyelin phosphodiesterase (Homo sapiens), P17405 | placental ASM, HMU-PC fluorogenic substrate, 60 min | Potency, µM (highest dose often 57.5 µM), without a hit: at the top dose activity change, negative = inhibition, hits mostly inhibitors | 340,000 compounds, 0.006% hits; also: potency is read from the fitted curve at half-maximal effect
# Target sequence (P17405 47-631 limits assumed): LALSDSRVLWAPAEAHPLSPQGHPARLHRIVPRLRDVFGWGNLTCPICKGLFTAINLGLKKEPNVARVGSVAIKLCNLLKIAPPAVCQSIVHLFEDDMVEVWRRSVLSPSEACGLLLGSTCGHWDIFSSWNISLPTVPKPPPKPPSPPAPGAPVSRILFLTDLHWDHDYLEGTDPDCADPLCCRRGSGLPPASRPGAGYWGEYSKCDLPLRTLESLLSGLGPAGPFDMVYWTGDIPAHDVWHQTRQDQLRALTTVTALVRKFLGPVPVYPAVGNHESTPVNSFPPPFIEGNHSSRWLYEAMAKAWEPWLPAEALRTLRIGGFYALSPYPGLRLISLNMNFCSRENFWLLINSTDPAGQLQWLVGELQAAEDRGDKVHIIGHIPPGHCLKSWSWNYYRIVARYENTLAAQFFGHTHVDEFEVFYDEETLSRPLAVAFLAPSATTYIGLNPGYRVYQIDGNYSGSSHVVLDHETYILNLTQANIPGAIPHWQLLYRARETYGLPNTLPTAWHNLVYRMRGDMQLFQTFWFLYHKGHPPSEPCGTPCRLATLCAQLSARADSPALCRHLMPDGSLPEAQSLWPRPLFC
#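 HMU-PC0 cleavage (9 uM final) by human placental ASM, 60 min at 37 °C following 10 min compound exposure at RT; stopped at pH 10, fluorescence Ex 386/Em 447 nm.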
# DT40 TDP1 no CPT: qHTS for Inhibitors of human tyrosyl-DNA phosphodiesterase 1 (TDP1): qHTS in cells in absence of CPT. DT40 Tdp1-/- hTDP1 cells, no CPT, ATP luminescence, 48 h. Potency, µM (top dose mostly 46.2 µM), for the others: at the top dose activity change, negative = growth inhibition, hits mostly inhibitors. 420,000 compounds, 15% hits. AID 686978, 2013; also: potency is read from the fitted curve at half-maximal effect; % is scaled to controls: 0 for no effect and ±100 for the full control effect; nearly all actives have a fitted effect of over 55% in size
#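 Luminescent ATP content (CellTiter-Glo) served as the growth readout. Knockout chicken DT40 cells expressing human TDP1 were exposed to compounds without camptothecin for a minimum 48 hr at 37 °C.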
# IL-1B inflam inh: qHTS for Inhibitors of Inflammasome Signaling: IL-1-beta AlphaLISA Primary Screen. AID 743279, 2014. activity change, % at 57.5 µM. THP-1 LPS/ATP IL-1B secretion, AlphaLISA, 16 h; active compounds read low. 360,000 compounds, 4.7% hits; in the data active = activity change below about -50%; inconclusive = mostly about -30% to -49%; also: % is scaled to controls: 0 for no effect and ±100 for the full control effect
#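 Secreted IL-1B measured by AlphaLISA bead assay after 16 h compound exposure of THP-1 cells; compounds (final up to 57.5 uM) added 1 h before LPS (250 ng/mL) and ATP (1.25 mM) stimulation; lower signal means less secretion.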
# DT40 TDP1 CPT: qHTS for Inhibitors of human tyrosyl-DNA phosphodiesterase 1 (TDP1): qHTS in cells in presence of CPT; chicken DT40 Tdp1-/-;hTDP1 cells + 20 nM CPT, ATP luminescence, 48 h; Potency, µM (top dose mostly 46.2 µM), for inactives: at the top dose activity change, negative = growth inhibition, hits mostly inhibitors; 420,000 compounds, 12% hits; also: potency is read from the fitted curve at half-maximal effect; % is scaled to controls: 0 for no effect and ±100 for the full control effect; nearly all actives have a fitted effect of over 55% in size
#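 Chicken DT40 Tdp1-/- cells stably complemented with human TDP1 were seeded at 400 cells/well in medium containing 20 nM camptothecin, exposed to pin-transferred compounds, and grown at 37 °C for at least 48 hr. Viability was read as ATP luminescence.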
# HepG2 tox: qHTS for Inhibitors of TGF-b: Cytotox Counterscreen; 410,000 compounds, 0.76% hits; Potency, µM (titrated, usually from 46.1 µM), without a hit: top-dose activity change, negative = cytotoxicity, hits mostly cytotoxic; HepG2 CAGA-GFP viability, ATP luminescence, 18 h; AID 588856, 2011; also: potency is read from the fitted curve at half-maximal effect
#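 HepG2 CAGA-GFP cells (1000/well, DMEM with 1% FBS) received compound, then TGF-beta at 500 pg/mL final, and were incubated 18 hours at 37 degrees C. Viability was read by CellTiter-Glo luminescence. Media-only wells were set as complete cell-killing and DMSO as no toxicity.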
# Active calls of the source: *; i = inactive; ? = inconclusive; · = not tested or not shown. Unless noted, calls follow the shape of the dose curve; as a rule, active = well fitted curve in the direction sought with a large enough effect; inconclusive = small, poorly fitted or top-dose-only effect, or another doubt; inactive = no such curve, though single readings can be large; an effect the other way counts as inactive or inconclusive.
SMILES,TGFb inhibitor,ASM inhibitor,DT40 TDP1 no CPT,IL-1B inflam inh,DT40 TDP1 CPT,HepG2 tox
CCN1CCN(C(=O)c2cc3cc(F)ccc3[nH]2)CC1,0%,14%,-29%,-3,?,-14%
Cc1ccc(NC(=O)C2c3ccccc3-c3ccccc32)cc1,-9%,·,?,-2,6.5µM*,-18%
CCCCC1CC(C)(C(=O)CSc2nc3ccccc3s2)OC1=O (stereo not given),?,-6%,0.65µM*,14,-3%,-58%
COc1cc(/C=N/n2nnnc2Nc2ccccc2)cc(OC)c1OC,-4%,-9%,18µM*,?,15µM*,-3%
CCCCn1c(N)c(N(CC(C)C)C(=O)C2CCN(S(=O)(=O)c3ccc(Cl)cc3)CC2)c(=O)[nH]c1=O,-22%,10%,2%,4,-7%,-12%
Cc1ccc(NCC(=O)N/N=C/c2ccc(C(=O)O)cc2)cc1,14%,2%,26%,8,2%,-3%
COc1cccc(N2CCN(C(=O)c3ccc(-c4ccccc4)cc3)CC2)c1,?,-5%,12%,20,32%,-23%
Cc1ccc(NC(=O)c2cnn(-c3ccccc3)c2NC(=O)c2ccco2)cc1C,-2%,-1%,-19%,3,-12%,13µM*
C[C@@H]1CN([C@H](C)CO)C(=O)CCCn2cc(nn2)CO[C@H]1CN(C)C(=O)Nc1ccnc(N2CCOCC2)c1,5%,·,-10%,16,0%,-1%
N=C1/C(=C/c2cccs2)C(=O)N=C2SN=C(SCc3ccccc3)N12,-1%,-22%,-29%,16,-13%,-30%
O=C1NC[C@H](Cc2ccccc2)N(C[C@@H]2CCCN2C[C@H](Cc2ccc(O)cc2)N2C[C@H](Cc3ccccc3)N(CCc3ccccc3)C(=O)C2=O)C1=O,·,·,-30%,-80*,?,·
CCCOc1ccc(Br)cc1CSC(=N)N,?,2%,2.1µM*,-86*,6.5µM*,-58%
Clc1nc(-c2ccccc2)c2ccccc2n1,8%,-3%,-2%,22,13%,-2%
NS(=O)(=O)c1ccc(N=Nc2cc3ccccc3c(C(=O)O)c2O)cc1,?,·,1.1µM*,·,0.4µM*,5%
Cc1nn(C)cc1NC(=O)CC12CC3CC(CC(C3)C1)C2,5%,2%,?,17,?,4%
COc1ccc(NC2=NCCC2)cc1,7%,-1%,0%,-10,13%,-2%
CCOc1ccccc1N1CCN(C(=O)Cc2ccc(S(=O)(=O)N3CCOCC3)s2)CC1,-28%,39%,21µM*,-11,?,-47%
CCN(CC)CCNC(=O)C(=O)NCC1OCCN1S(=O)(=O)c1ccc([N+](=O)[O-])cc1 (stereo not given),3%,-2%,-18%,36,?,-6%
CC[C@@H](C)[C@H](NC(=O)OC(C)(C)C)c1nnc(S(=O)(=O)Cc2cc(C)ccc2C)o1,?,43%,2.3µM*,0,1.3µM*,-95%
N#CC1=C(N)OC2=C(CC/C2=C\c2ccccc2Cl)C1c1ccccc1Cl (stereo not given),11µM*,90%,21µM*,-68*,?,-28%
Cc1cc(OCC(=O)Nc2cccc(-c3nc4ccccc4o3)c2C)cc(C)c1Cl,0%,·,?,·,?,-23%
CC(=O)N(Cc1ccccc1)Cc1nc2sc(C)c(C)c2c(=O)[nH]1,-3%,7%,13µM*,95,7%,-12%
CCc1ccc(-n2c(=O)c3cccnc3n2CC(=O)NCc2ccc(F)cc2)cc1,-1%,·,?,·,?,-24%
COc1ccc(/C=N/NC(=O)c2cccc(Br)c2)cc1COc1ccccn1,23%,-1%,-3%,19,1%,25%
CCCCn1c(SCC(=O)NCc2ccco2)nc2ccccc2c1=O,26%,-2%,-23%,-9,?,13%
SMILES,TGFb inhibitor,ASM inhibitor,DT40 TDP1 no CPT,IL-1B inflam inh,DT40 TDP1 CPT,HepG2 tox
Cc1nnsc1C(=O)N1CCCC1(C)C(=O)O (stereo not given),17%,·,2%,6,3%,-4%
O=C(Nc1ccc(S(=O)(=O)Nc2ncccn2)cc1)C(F)(F)F,3%,0%,-1%,-2,-9%,13%
CCN1CCN(c2ncc(C(=O)N3CCN(c4ccccc4OC)CC3)c3ccccc23)CC1,15%,0%,?,-3,-23%,2%
CCCCN1CC(c2nc3ccccc3n2CCCCOc2cc(C)cc(C)c2)CC1=O (stereo not given),?,·,7.3µM*,·,12µM*,-106%
CCN(C(=O)/C=C/c1ccccc1)C1CCCCC1,7%,-3%,?,?,-1%,6%
COc1ccc(NC(=O)C2Cc3c(-c4ccccc4)ccnc3O2)cc1OC (stereo not given),-6%,·,4.6µM*,?,?,-10%
CCc1ccccc1N(C(=O)c1snc(C(N)=O)c1N)C(C(=O)NCC1CCCO1)c1ccc(OC)c(OC)c1 (stereo not given),1%,i,12µM*,8,16µM*,9%
c1ccc(CN2CCN(C3CCCSc4ccccc43)CC2)cc1 (stereo not given),-4%,3%,23µM*,-28,?,-38%
COc1ccc(-c2oc3cccnc3c2C#CCO)cc1,-21%,96%,?,0,?,0%
COC(=O)[C@@]12C[C@@H](CC(=O)NCc3cccs3)C(=O)N(Cc3cccc4ccccc34)C1=CCC(C)(C)C2,·,·,?,-20,?,·
C[C@H](N)c1nnc(SCC(=O)c2ccc(Cl)cc2)o1,3%,0%,-1%,12,4%,3%
COc1ccccc1N(CC(=O)Nc1ccc(Br)cc1F)S(=O)(=O)c1cccs1,?,-12%,?,-54*,?,5%
COc1ccc(-c2noc(CCC(=O)Nc3cc(Cl)c(OC)cc3OC)n2)cc1,?,?,18µM*,-4,?,3%
C/C(=N\NC(=O)c1cccc(S(=O)(=O)N2CCCC2)c1)c1ccc(F)cc1,0%,-1%,-21%,16,-22%,-22%
CC1(C(=O)Nc2ccc3[nH]ncc3c2)CCN1C(=O)CC(c1ccccc1)c1ccccc1 (stereo not given),3%,·,?,-15,?,-25%
CCN(CC)S(=O)(=O)c1ccc(C(=O)Nc2nc3ccc(Cl)cc3s2)cc1,13%,·,?,·,?,-10%
